# Experimental data from PubChem BioAssay (NCI).
# About 83,000 compounds went through this panel and 20% of them were active in at least one assay; those are over-represented in the sample as a whole.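 For each line, cells grew in 96-well plates with the test compound present at a single concentration for 48 hours.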 A number with no mark means an inactive call. The source made the active and inactive calls. Rule for the calls: active = growth percent below 10; inactive = the rest.
# Experiments:
# Assay in all cases: NCI-60 one-dose screen, 48 h (100 = growth as untreated, 0 = no growth, -100 = all killed)
# Conditions in all cases: 10 µM unless noted
# [1] = test system: HCT-15 colon
# [2] = test system: HT29 colon
# [3] = test system: SNB-75 CNS
# [4] = test system: SNB-19 CNS
# [5] = test system: U251 CNS
# [6] = test system: PC-3 prostate
# [7] = test system: SK-MEL-5 melanoma
# [8] = test system: UACC-62 melanoma
# [9] = test system: LOX IMVI melanoma
# [10] = test system: SK-MEL-28 melanoma
# [11] = test system: SK-MEL-2 melanoma
# [12] = test system: EKVX NSCLC
# [13] = test system: SN12C renal
# [14] = test system: UO-31 renal
# [15] = test system: TK-10 renal
# [16] = test system: ACHN renal
# [17] = test system: CAKI-1 renal
# [18] = test system: A498 renal
# [19] = test system: CCRF-CEM leukemia
# [20] = test system: MOLT-4 leukemia
SMILES,growth [1],growth [2],growth [3],growth [4],growth [5],growth [6],growth [7],growth [8],growth [9],growth [10],growth [11],growth [12],growth [13],growth [14],growth [15],growth [16],growth [17],growth [18],growth [19],growth [20]
COc1ccc(C(=O)CC#N)cc1,112%,126%,95.5%,103%,100%,105%,97.9%,105%,94.7%,114%,134%,126%,94.1%,105%,137%,108%,127%,109%,,
O=C1CC(=O)OC(c2ccc([N+](=O)[O-])cc2)O1,-48.8% (active),-39.5% (active),9.16% (active),55.2%,4.05% (active),37%,18.4%,-72.2% (active),-84.5% (active),-17.3% (active),-40.2% (active),47.8%,-37.6% (active),-88.2% (active),-15.5% (active),-76.2% (active),-45.7% (active),104%,15.3%,
COc1cc(CC(=O)n2ncc3ccc(N)cc32)cc(OC)c1OC,88.2%,109%,87.3%,101%,98.4%,88.2%,92.9%,92.9%,90.1%,99.9%,98%,91.8%,107%,70.2%,108%,94.9%,85.9%,97.4%,101%,
O=C1NN(C(=O)c2ccccc2)C(c2ccc(Cl)c(Cl)c2)=C/C1=C\c1ccc([N+](=O)[O-])cc1,71.8%,101%,65.3%,58.7%,69.7%,46.7%,86.8%,70.3%,86.9%,111%,100%,88.3%,92.3%,61.9%,106%,90.3%,77.1%,80.4%,88.5%,
Cc1c2cc[nH]c(=O)c2c(C)c2c1[nH]c1cc(OCCN3CCN(C)CC3)ccc12,10.1%,-7.17% (active),7.53% (active),12.9%,17%,7.38% (active),11.9%,5.81% (active),-62.3% (active),5.74% (active),-13.1% (active),-2.81% (active),21%,2.27% (active),27.5%,-17.5% (active),43.7%,-29.1% (active),13.9%,
CCNc1nc2cc(Nc3ccnc4cc(Cl)ccc34)ccc2o1,40.9%,31.5%,83.7%,84.4%,74.4%,64.3%,48.2%,70.9%,58.5%,80.7%,81.2%,86%,79.3%,70.2%,81.9%,88.2%,71.9%,47%,76.8%,
N#Cc1c(-c2ccccc2)nc2c(c(-c3ccccc3)nn2-c2ccccc2)c1-c1ccc(O)cc1,34.8%,84.7%,33.2%,39.3%,24.3%,4.85% (active),59%,61.5%,-48.3% (active),49.1%,72.7%,45.2%,61.9%,27.9%,21.7%,42.3%,53.4%,-1.01% (active),22.1%,
O=C1c2cccc3c(-c4ccc5c(c4)ncn5C4CCCCC4)ccc(c23)C(=O)N1c1nc2ccccc2s1,59.5%,84%,75.2%,94.6%,86.9%,73.2%,74.6%,73%,84.8%,96.6%,81.4%,76.4%,83.7%,56.3%,99.6%,84.7%,72.8%,121%,83%,81.1%
CCCCC/C=C/C(C)=C/C1CC(C)C/C=C/CCC(O)C(OC(N)=O)CCC(C)CC(O)C(C)C(=O)O1 (stereo not given),89.8%,96.9%,98.9%,183%,82.1%,73.7%,61.4%,82%,73.9%,85.7%,92.6%,91.9%,97.2%,64.3%,100%,73.1%,78.9%,71.7%,,
Cc1nc2sccn2c1-c1nc2sccn2c1/C=C1/C(=O)Nc2ccccc21,29.4%,0.756% (active),15.2%,31.5%,24.6%,28.7%,20.5%,33.6%,36.3%,45.3%,61%,56.6%,65.6%,39.6%,70.9%,41.5%,2.29% (active),5.72% (active),35%,
CC(C)=CCC[C@](C)(O)[C@H]1CC[C@]2(C)[C@@H]1CC[C@@H]1[C@@]3(C)C/C(=C/c4ccccc4)C(=O)C(C)(C)[C@@H]3CC[C@]12C,93.6%,99.9%,67.2%,88%,85.8%,79.6%,98.7%,88.2%,93.4%,104%,98.3%,96.4%,91%,66.7%,63.8%,96.3%,53.7%,85.6%,87.8%,
O=C(/C(=C\c1ccc([N+](=O)[O-])cc1)S(=O)Cc1ccc(Cl)cc1)c1ccc(Cl)cc1 (stereo not given),34.8%,16.5%,93%,71.6%,53.6%,66.9%,90.7%,69.2%,40.5%,86.8%,94.6%,98.5%,49.6%,70.4%,91.9%,64.6%,83.8%,77.4%,22%,25.1%
COc1cc(C(=O)Nc2cc3c(cc2Oc2cc(C)cc(C)c2)C(=O)N(C)[C@@H](CC(=O)N(C)O)C(=O)N3)c(Br)c(OC)c1OC,-16.2% (active),-14.5% (active),-48.1% (active),-21.9% (active),-0.595% (active),-14.5% (active),-71.7% (active),-69% (active),-41.5% (active),-49.1% (active),-55.3% (active),-18.8% (active),-27.7% (active),-32.4% (active),-12.2% (active),-30% (active),-5.8% (active),-56.7% (active),2.91% (active),
Cc1cccc(-c2cn3ccnc3c(-c3ccc4ncn(Cc5ccccc5)c4c3)n2)c1,64.8%,58%,78.3%,97.4%,80.6%,75.2%,89.9%,97.5%,85.2%,101%,93.7%,77.7%,95.3%,58.3%,110%,87.6%,75.2%,77.9%,78.9%,63.1%
COc1cc(NC(=O)CSc2nc3ccc(C)cc3c(=O)n2Cc2ccccc2)cc(OC)c1OC,84.4%,70.6%,-5.79% (active),89.8%,57.6%,74.1%,39.3%,53.2%,61.7%,75.1%,57.2%,84.9%,83.5%,71.4%,55.4%,38%,82.4%,14.1%,94.1%,
C#Cc1cccc(NC(=O)Nc2cccc(NC(=O)CCl)c2)c1,-56.5% [8.25 µM] (active),18% [8.25 µM],30% [8.25 µM],-11% [8.25 µM] (active),-88% [8.25 µM] (active),-26.3% [8.25 µM] (active),-96% [8.25 µM] (active),-61.6% [8.25 µM] (active),-93.8% [8.25 µM] (active),48.5% [8.25 µM],6.45% [8.25 µM] (active),102% [8.25 µM],-67.7% [8.25 µM] (active),-64.7% [8.25 µM] (active),-59.8% [8.25 µM] (active),-72.7% [8.25 µM] (active),15.8% [8.25 µM],76.5% [8.25 µM],14.9% [8.25 µM],
